The panel holds about 79,000 compounds, 15% with a hit somewhere; the sample as a whole holds those more often. Calls of active or inactive are those of the source. Cut-off read from the data, not from the text of the source: active = growth inhibition above about 70%; inactive = the rest.
Experiment: NCI Yeast Anticancer Drug Screen. Data for the rad14 strain (AID 159);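 note: 0% = growth of vehicle-treated control cultures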
Details: S. cerevisiae rad14 strain growth inhibition, active compounds read high
Description: Growth inhibition of yeast strains with defined genetic alterations is measured as a screen for potential anti-cancer activity. Selected strains with alterations in DNA damage repair or cell cycle control were exposed to compounds and growth inhibition was measured relative to vehicle treated controls. The strain used in this assay is rad14

Measured: growth inhibition

Cc1cccc(/C=N/NC(=S)N(C)CCc2ccccn2)n1
active: at 1.2 µM 95% | at 3.7 µM 97% | at 11.0 µM 99% | at 33.0 µM 99% | at 100.0 µM 99%

COC(=O)c1oc([N+](=O)[O-])c(Cl)c1Cl
active: at 1.2 µM 99% | at 3.7 µM 71% | at 11.0 µM 90% | at 33.0 µM 99% | at 100.0 µM 99%

CC(C)c1[nH]nc(C(N)=O)c1N=NN(C)C
inactive: at 1.2 µM -1% | at 3.7 µM 1% | at 11.0 µM 6% | at 33.0 µM 12% | at 100.0 µM 29%

COC(=O)c1ccc2c(c1)Cc1ccccc1-2
inactive: at 1.2 µM -3% | at 3.7 µM -6% | at 11.0 µM -4% | at 33.0 µM -3% | at 100.0 µM -6%

COC(=O)c1cccc(C)c1C(=O)c1c(C)cc(C)cc1C
inactive: at 1.2 µM 0% | at 3.7 µM 0% | at 11.0 µM 5% | at 33.0 µM 20% | at 100.0 µM 47%

CN(Cc1cnc2nc(N)nc(N)c2n1)c1ccc(C(=O)NC(CCC(=O)O)C(=O)O)c2ccccc12 (stereo not given)
active: at 33.0 µM 82% | at 100.0 µM 91%
inactive: at 1.2 µM -2% | at 3.7 µM 11% | at 11.0 µM 49%

N#CSC1CCCCNC1=O (stereo not given)
inactive: at 1.2 µM 2% | at 3.7 µM -4% | at 11.0 µM 10% | at 33.0 µM 59%
active: at 100.0 µM 99%

O=C(NCCCCCN1CCC2(CCCCC2)CC1)C(C1CCCCC1)C1CCCCC1
active: at 11.0 µM 98% | at 33.0 µM 99% | at 100.0 µM 99%
inactive: at 1.2 µM 11% | at 3.7 µM 49%

From PubChem BioAssay (NCI)
